Assay results published in PubChem BioAssay (EPA / NIEHS).
Results filed as inconclusive are left out. Activity calls are given as the source filed them. How the source made its calls: active means hit-call score of the fitted dose curve at least 0.9, where 1 is the maximum; inconclusive means response in the unintended direction; inactive means score below 0.9.

molecular target: rat Adrenergic Receptor, Alpha 2 (Adra2), Non-selective Binding, Adra2a (gene 25083) (UniProt P22909); assay: NVS_GPCR_rAdra2_NonSelective: NovaScreen (NVS) G Protein-Coupled Receptor Assay for rat Adrenergic Receptor, Alpha 2 (Adra2), Non-selective Binding (AID 2283299)
Sequence (P22909 whole entry, looked up): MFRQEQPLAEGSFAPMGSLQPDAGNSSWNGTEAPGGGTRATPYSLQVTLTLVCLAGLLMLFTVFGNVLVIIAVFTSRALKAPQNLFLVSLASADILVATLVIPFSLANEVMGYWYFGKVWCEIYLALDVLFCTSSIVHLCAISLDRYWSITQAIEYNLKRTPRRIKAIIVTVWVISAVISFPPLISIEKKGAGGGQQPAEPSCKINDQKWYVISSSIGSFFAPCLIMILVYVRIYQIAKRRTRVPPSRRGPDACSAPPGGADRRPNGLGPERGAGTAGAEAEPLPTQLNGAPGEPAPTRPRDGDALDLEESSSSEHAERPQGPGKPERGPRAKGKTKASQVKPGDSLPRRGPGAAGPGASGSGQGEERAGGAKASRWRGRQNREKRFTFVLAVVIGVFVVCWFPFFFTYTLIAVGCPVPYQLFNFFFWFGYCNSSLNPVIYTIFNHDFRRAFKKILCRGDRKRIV
How it was run: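 Filter-based scintillation counting of radioligand binding to rat cortical membrane receptors, measured 1.25 hours post-dosing; loss of signal versus DMSO indicates displacement. Initial single-concentration duplicate at 25 uM, then concentration series.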

| Compound | outcome | AC50 |
| --- | --- | --- |
| COC(=O)N(C(=O)N1CO[C@@]2(C(=O)OC)Cc3cc(Cl)ccc3C2=N1)c1ccc(OC(F)(F)F)cc1 | inactive |  |
| N#Cc1c[nH]cc1-c1cccc2c1OC(F)(F)O2 | inactive |  |
| CCCN(CC)CC1COC2(CCC(C(C)(C)C)CC2)O1 (stereo not drawn) |  | 16.7 µM (active) |
| Cn1c(-c2ccccc2)cc(-c2ccccc2)[n+]1C |  | 3.72 µM (active) |
| Cc1ccc(N=CN(C)C=Nc2ccc(C)cc2C)c(C)c1 |  | 0.219 µM (active) |

molecular target: rat Corticotropin Releasing Factor Receptor (CRF), Crhr1 (gene 58959) (UniProt P35353); assay: NVS_GPCR_rCRF: NovaScreen (NVS) G Protein-Coupled Receptor Assay for rat Corticotropin Releasing Factor Receptor (CRF) (AID 2283300)
Sequence (P35353 whole entry, looked up): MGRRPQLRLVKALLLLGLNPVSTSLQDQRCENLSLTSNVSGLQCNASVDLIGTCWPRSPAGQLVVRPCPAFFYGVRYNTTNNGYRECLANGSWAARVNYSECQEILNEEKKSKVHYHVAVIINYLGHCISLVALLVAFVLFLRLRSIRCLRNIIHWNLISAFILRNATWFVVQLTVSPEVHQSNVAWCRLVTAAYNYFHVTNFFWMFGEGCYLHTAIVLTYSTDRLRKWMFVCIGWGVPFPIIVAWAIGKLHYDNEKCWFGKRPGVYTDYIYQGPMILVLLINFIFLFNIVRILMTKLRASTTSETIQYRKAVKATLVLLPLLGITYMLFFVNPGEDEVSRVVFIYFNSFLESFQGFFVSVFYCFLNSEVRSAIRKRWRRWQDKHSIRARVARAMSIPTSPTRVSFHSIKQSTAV
Experimental: NVS_GPCR_rCRF is a biochemical, single-readout assay that uses extracted gene-proteins from Rat cortical membranes in a tissue-based cell-free assay. Measurements were taken 2 hours after chemical dosing in a 96-well plate.NVS_GPCR_rCRF is one of one assay component(s) measured or calculated from the NVS_GPCR_rCRF assay. It is designed to make measurements of radioligand binding, a form of binding reporter, as detected with scintillation counting signals by […] radiodetection technology.Data from the assay component NVS_GPCR_rCRF was analyzed into 1 assay endpoint. This assay endpoint, NVS_GPCR_rCRF, was analyzed in the positive analysis fitting direction relative to DMSO as the negative control and baseline of activity. Using a type of binding reporter, loss-of-signal activity can be used to understand changes in the binding as they relate to the gene Crhr1. Furthermore, this assay endpoint can be referred to as a primary readout, because the performed assay has only produced 1 assay endpoint. To generalize the intended target to other relatable targets, this assay endpoint is annotated to the gpcr intended target family, where the subfamily is secretin receptor.
Binding assays used specific radioligands (tritiated, iodinated) with non-radioactive competitive displacement ligands in agonist or antagonist protocols (as indicated) and various reference compounds and inhibitors to titrate specific binding to receptors and transporters. Most enzyme assays (CYPs, kinases, phosphatases, proteases, HDACs) used recombinant protein and specific substrates (fluorescence mostly, some colorimetric and radioactive) and inhibitors, followed by a biochemical separation of substrate and product. All assays for the biochemical HTS were initially run in duplicate at a single concentration (10 uM for CYP450 assays and 25 uM for all others). […] Each assay was run with positive and negative controls, and concurrent controls on every plate. […]

| Compound | outcome |
| --- | --- |
| N#CN=C1SCCN1Cc1ccc(Cl)nc1 | inactive |
| CCN(CC)C(=O)C(C)Oc1cccc2ccccc12 (stereo not drawn) | inactive |
| COC(=O)N(C(=O)N1CO[C@@]2(C(=O)OC)Cc3cc(Cl)ccc3C2=N1)c1ccc(OC(F)(F)F)cc1 | inactive |

molecular target: Adra2b (gene 24174) (UniProt P19328); assay: NVS_GPCR_rmAdra2B: NovaScreen (NVS) G Protein-Coupled Receptor Assay for hybird cells Adrenergic, Alpha 2B Receptor (Adra2B) (AID 2283306)
Sequence (P19328 whole entry, looked up): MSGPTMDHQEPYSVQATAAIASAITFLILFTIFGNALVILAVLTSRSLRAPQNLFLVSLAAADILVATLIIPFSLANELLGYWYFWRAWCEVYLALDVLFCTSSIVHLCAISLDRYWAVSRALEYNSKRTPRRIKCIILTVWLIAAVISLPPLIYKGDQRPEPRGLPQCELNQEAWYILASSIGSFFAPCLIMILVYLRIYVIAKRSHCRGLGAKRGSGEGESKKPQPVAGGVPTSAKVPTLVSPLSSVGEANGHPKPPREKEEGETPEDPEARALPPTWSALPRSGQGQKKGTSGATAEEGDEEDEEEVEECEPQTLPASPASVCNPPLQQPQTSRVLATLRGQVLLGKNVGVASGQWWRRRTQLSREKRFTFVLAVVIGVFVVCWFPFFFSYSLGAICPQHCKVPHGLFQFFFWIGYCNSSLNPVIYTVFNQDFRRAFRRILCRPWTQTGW
How it was run: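 Compounds screened first at 25 uM in duplicate, with actives followed up in concentration-response; specific radioligand displacement from hybrid neuroglioma/blastoma cell membrane preparations measured by filter scintillation counting after 1 h, normalized to DMSO.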

| Compound | outcome | AC50 |
| --- | --- | --- |
| N#CN=C1SCCN1Cc1ccc(Cl)nc1 | inactive |  |
| CCCN(CC)CC1COC2(CCC(C(C)(C)C)CC2)O1 (stereo not drawn) |  | 25 µM (active) |
| Cn1c(-c2ccccc2)cc(-c2ccccc2)[n+]1C |  | 0.891 µM (active) |
| CN/C(=N\[N+](=O)[O-])NCc1cnc(Cl)s1 |  | 8.79 µM (active) |
| Cc1ccc(N=CN(C)C=Nc2ccc(C)cc2C)c(C)c1 |  | 0.779 µM (active) |
